Screening data from PubChem BioAssay.
An excerpt weighted towards active compounds, which were near 4% of everything screened.
GDH-TPI counter-1 – GDH-TPI coupling enzyme inhibitors, primary screen, artefact control for M. tuberculosis FBA inhibitor project, biochemical, absorbance, full deck. GDH-TPI coupled enzyme counterscreen, NADH absorbance. inhibition, % at 4.8 µM. 360,000 tested, 1.2% active. AID 588335, 2011; in the data active = inhibition above about 30%;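 note: 0% = DMSO wells and 100% = wells lacking the enzyme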
Mtb UGM inh – M. tuberculosis UGM enzyme inhibitors, primary screen, biochemical, fluorescence polarization, single point. UDP-galactopyranose mutase (Mycobacterium tuberculosis (strain ATCC 25618 / H37Rv)), …. purified UGM, fluorescence polarization probe displacement. inhibition, % at 10 µM. 320,000 tested, 0.06% active; in the data active = inhibition above about 10%, passing the limit was not always enough; inconclusive = no clear call, values can overlap the other calls
Mtb bLac sens – beta-lactam sensitization of Mtb H37Rv, H37Rv; M. tuberculosis H37Rv growth with meropenem, percent inhibition; inhibition, % at 25 µM; 330,000 tested, 0.27% active; AID 434955, 2010;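 note: growth measured after seven days incubation then overnight dye step; 0% = bacteria only wells and 100% = bacteria with antibiotic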
Rv3671c inh – Rv3671c serine protease inhibitors, primary screen, biochemical, fluorescence polarization, M. tuberculosis H37Rv. P9WHR9. inhibition, % at 5.96 µM. 320,000 tested, 0.048% active. AID 2606, 2010; in the data active = inhibition above about 38%;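 note: extracellular domain of Rv3671c used as enzyme; 0% = enzyme with DMSO and 100% = no enzyme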
Target sequence (P9WHR9 whole entry, looked up, the tested form may be a part): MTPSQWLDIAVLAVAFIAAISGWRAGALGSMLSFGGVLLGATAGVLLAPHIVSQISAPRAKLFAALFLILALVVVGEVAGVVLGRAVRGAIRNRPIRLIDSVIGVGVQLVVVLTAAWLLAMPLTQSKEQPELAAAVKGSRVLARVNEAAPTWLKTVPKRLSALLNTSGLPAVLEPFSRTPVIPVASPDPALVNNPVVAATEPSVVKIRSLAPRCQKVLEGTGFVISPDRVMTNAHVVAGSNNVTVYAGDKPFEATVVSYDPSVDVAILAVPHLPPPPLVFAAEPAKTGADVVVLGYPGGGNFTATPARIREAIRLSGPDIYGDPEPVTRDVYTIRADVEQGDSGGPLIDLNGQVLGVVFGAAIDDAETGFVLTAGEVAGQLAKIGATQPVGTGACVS
Mtb FBA inh – Mtb FBA enzyme inhibitors, primary screen, biochemical, fluorescence, strain H37Rv; Fructose-bisphosphate aldolase (Mycobacterium tuberculosis (strain ATCC 25618 / H37Rv)), …; purified M. tuberculosis FBA, fluorescence read-out; inhibition, % at 1 µM; 360,000 tested, 2.3% active; AID 588726, 2011; in the data active = inhibition above about 27%;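 note: 0% = vehicle and 100% = reference inhibitor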
RecA splice inh – Mtb RecA intein splicing inhibitors, primary screen, biochemical, fluorescence, HTS | inhibition, % (no concentration beside the values) | Protein RecA (Mycobacterium tuberculosis (strain ATCC 25618 / H37Rv)), P9WHJ3 | 290,000 tested, 0.75% active | AID 2221, 2009 | cell-free RecA intein splicing; in the data active = inhibition above about 30%; inconclusive = no clear call, values can overlap the other calls;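 note: 0% = vehicle wells and 100% = reference inhibitor control wells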
Mtb FBA confirm – M. tuberculosis aldolase blockers, biochemical, fluorescence, strain H37Rv, confirmation. shares compounds with Mtb FBA inh. inhibition, % at 1 µM. AID 651616, 2012. 5,600 tested, 78% active. purified M. tuberculosis FBA, fluorescence read-out; in the data active = inhibition above about 27%;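 note: 0% = vehicle wells and 100% = reference inhibitor wells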
GDH-TPI counter-2 – GDH-TPI coupling enzyme inhibitors, artefact control for M. tuberculosis FBA inhibitor project, biochemical, fluorescence, high throughput; GDH-TPI coupled enzyme counterscreen; 5,600 tested, 81% active; shares compounds with Mtb FBA inh; inhibition, % at 1 µM; AID 652141, 2013; in the data active = inhibition above about 10%
GDH-TPI dose – GDH-TPI coupling enzyme inhibitors, dose response, artefact control for M. tuberculosis FBA inhibitor project, biochemical, fluorescence, IC50. IC50, µM. shares compounds with Mtb FBA inh. 170 tested, 79% active. GDH-TPI coupled enzyme assay, artifact counterscreen
* marks the source's active call; other numbers are inactive results; u = inconclusive; x = no result shown; + = active, no number. Unless noted, the rule behind the calls is not given here.

SMILES | GDH-TPI counter-1 | Mtb UGM inh | Mtb bLac sens | Rv3671c inh | Mtb FBA inh | RecA splice inh | Mtb FBA confirm | GDH-TPI counter-2 | others
O=C(N/N=C/c1ccccc1Cl)c1cccc(F)c1 | 8 | 1 | 84 | 6 | 0 | -2 | x | x
Cc1ccccc1-c1nc(NC(C)C)nc2ccsc12 | 22 | x | x | x | 64* | x | + | +
CCCNS(=O)(=O)c1cc2c3c(c1)CCN3C(=O)CC2 | 4 | 2 | -12 | 0 | -1 | 1 | x | x
CCSCC(C)(C)n1[nH]c2ccccc2c1=O | -5 | x | x | x | 0 | x | x | x
COCCCNC(=O)c1ccccc1Oc1ccccc1 | 0 | -1 | 25 | -4 | -1 | 3 | x | x
COc1ccccc1CNC(=O)COC(=O)c1cnccn1 | -4 | 2 | 1 | -5 | 0 | -4 | x | x
CCOc1ccc(NS(=O)(=O)c2ccc(C(=O)NCC(c3ccc(OC)cc3)N3CCCC3)cc2)cc1 (configuration not stated) | 1 | 5 | 12 | -4 | 1 | 1 | x | x
CC(C)CNc1oc(-c2ccco2)nc1C#N | 7 | -4 | 2 | 1 | 72* | -1 | 97* | 80*
CCN(C(=O)c1cnc(NC(C)C)cc1C(F)(F)F)c1ccc(Cl)cc1Cl | 10 | 5 | 1 | 5 | 51* | 6 | 85* | 62*
Cc1c(CCC(=O)O)c(=O)oc2cc(OCc3cccc(Cl)c3)ccc12 | 12 | 0 | 4 | -5 | 91* | -1 | 115* | 109*
Cc1cccc(C)c1NC(=O)COc1ccc2c(C)c(Cc3ccccc3)c(=O)oc2c1 | 16 | 2 | 0 | -4 | 57* | 0 | + | 193*
O=C(CN1C(=O)c2ccccc2S1(=O)=O)NCCSCc1c(F)cccc1Cl | 3 | 3 | -7 | -3 | 2 | -4 | x | x
Cc1ccc2[nH]c(C(=O)N3CCN(C(c4ccccc4)c4ccccc4)CC3)cc2c1 | 8 | 2 | 0 | -1 | 5 | -2 | x | x
Cc1ccc(CNC(=O)CN(C(=O)C2(C)CC(=O)N=C3C=CC=CN32)c2cccc(C)c2C)cc1 (configuration not stated) | 1 | -1 | 10 | -14 | 111* | 1 | 93* | 86*
CC1(C)Nc2ccccc2C(=O)N1NS(=O)(=O)c1ccccc1 | 4 | 0 | -1 | 4 | 29* | -10 | -1 | -4
Cc1ccc(-c2cc(C(=O)NCC(c3ccccc3)N(C)C)c3ccccc3n2)o1 (configuration not stated) | 18 | 5 | -11 | -10 | 71* | x | 54* | 46*
CN1CCN(C(=O)/C(=C/c2cn(S(=O)(=O)N(C)C)c3ccccc23)NC(=O)c2ccccc2Cl)CC1 | 2 | 0 | -7 | 4 | -1 | -1 | x | x
Cc1ccc2nc(NCCC(=O)O)nc(-c3ccccc3)c2c1 | 2 | -1 | 1 | 2 | 36* | -111 | 48* | 48*
CCOC(=O)N1CCC(N2CCCC(C(=O)c3cc(C)c(OC)c(C)c3)C2)CC1 (configuration not stated) | -6 | -2 | -4 | 5 | 0 | -2 | x | x
O=C(O)COc1c(-c2ccc(Cl)cc2)oc2ccccc2c1=O | 8 | 2 | 71 | -9 | 7 | -3 | x | x
CCOC(=S)SCC(=O)Nc1nc(-c2ccc(Br)cc2)cs1 | 2 | -1 | 11 | -29 | -1 | 21 | x | x
CC(C)Cn1cc(C(=O)NCCCN2CCCC2=O)c2c3ccccc3n(C)c2c1=O | 15 | 4 | 2 | -2 | 33* | 7 | -5 | -1
CCC(NC(=O)c1ccccc1O)c1ccccc1 (configuration not stated) | -1 | 0 | -2 | -7 | 43* | 4 | 168* | 120*
Cc1oc2c(CN3CCOCC3)c(O)ccc2c(=O)c1-c1ccc(Cl)cc1 | 28 | -3 | -3 | 0 | 65* | -1 | 37* | 22*
CCCNC(=O)C1(CC2CC(c3ccccc3)=NO2)CCN(C(=O)C2CCCC2)CC1 (configuration not stated) | 4 | 0 | -4 | -7 | 2 | x | x | x
SMILES | GDH-TPI counter-1 | Mtb UGM inh | Mtb bLac sens | Rv3671c inh | Mtb FBA inh | RecA splice inh | Mtb FBA confirm | GDH-TPI counter-2 | others
CC(=O)Nc1ccc(S(=O)(=O)Nc2nc3cc4c(cc3nc2Cl)OCCO4)cc1 | 24 | 3 | 11 | 7 | 62* | -39 | 76* | 71*
CC[C@@H](C)[C@H](NC(=O)Cc1c(C)c2c(cc(C)c3c(C)coc32)oc1=O)C(=O)O | 8 | 3 | 3 | x | 64* | -7 | 112* | 94*
CN(C)c1nc(OCCNC(=O)COc2ccccc2Cl)nc(N(C)C)n1 | 15 | 1 | -3 | -1 | 55* | 1 | + | 189*
COC(=O)c1cc(S(=O)(=O)N2CCC(c3cc(OC)ccc3OC)C2)c[nH]1 (configuration not stated) | 7 | -1 | 1 | 7 | -2 | 0 | x | x
COc1ccc(NC(=O)c2sc3ncn(CC(=O)N4CCCCC4)c(=O)c3c2C)cc1OC | 10 | -2 | 3 | -2 | 2 | 5 | x | x
Cn1ccc2c(-c3ccc4[nH]ccc4c3)cc3c(c21)C1CCC3O1 (configuration not stated) | x | x | x | x | 47* | x | 57* | 39*
CCOc1ccc2[nH]c3c(NCCCOC)ncnc3c2c1 | 1 | 2 | 9 | x | 110* | 2 | + | +
COc1cccc(NC(=O)CSc2nc(=O)n(Cc3ccncc3)c3c2CCCC3)c1 | -3 | 0 | 0 | 2 | 2 | 2 | x | x
CCCCCC(=O)NNC(=S)NC(=O)c1cccc([N+](=O)[O-])c1 | 2 | -2 | 93 | 5 | -1 | 1 | x | x
Cc1cc(CN2CCN(CC(=O)Nc3cc(C(F)(F)F)ccc3-n3cncn3)CC2)no1 | 1 | 3 | 0 | 0 | -2 | x | x | x
COCc1cc(C)nc(N2CCOCC2)c1C#N | 6 | 1 | 2 | 1 | 32* | 1 | 37* | 37*
